Results published in PubChem BioAssay (Tox21).
Where “and” joins values, the source holds several entries; their conditions need not be identical. Equal values may be shown once. Inconclusive results are not listed. Entries that show only a call come without a potency. Calls of active or inactive are those of the source. Calls come from the whole dose curve; as a rule, active = well fitted inhibition curve with a large enough effect in the repeat runs; inconclusive = weak or mixed curves; inactive = no such curve, though single readings can be large or run the other way.

target: Cytochrome P450 3A4 (Homo sapiens) (UniProt P08684); assay: Cytochrome P450 Family 3 Subfamily A Member 4 (CYP3A4) small molecule antagonists: luciferase reporter qHTS assay (AID 1671201); conditions: P450-Glo CYP3A4 enzyme, luciferin luminescence, 1 h; series mostly up to 115 µM; note: nearly all actives have a fitted effect of over 50% in size
Sequence (P08684 whole entry, looked up): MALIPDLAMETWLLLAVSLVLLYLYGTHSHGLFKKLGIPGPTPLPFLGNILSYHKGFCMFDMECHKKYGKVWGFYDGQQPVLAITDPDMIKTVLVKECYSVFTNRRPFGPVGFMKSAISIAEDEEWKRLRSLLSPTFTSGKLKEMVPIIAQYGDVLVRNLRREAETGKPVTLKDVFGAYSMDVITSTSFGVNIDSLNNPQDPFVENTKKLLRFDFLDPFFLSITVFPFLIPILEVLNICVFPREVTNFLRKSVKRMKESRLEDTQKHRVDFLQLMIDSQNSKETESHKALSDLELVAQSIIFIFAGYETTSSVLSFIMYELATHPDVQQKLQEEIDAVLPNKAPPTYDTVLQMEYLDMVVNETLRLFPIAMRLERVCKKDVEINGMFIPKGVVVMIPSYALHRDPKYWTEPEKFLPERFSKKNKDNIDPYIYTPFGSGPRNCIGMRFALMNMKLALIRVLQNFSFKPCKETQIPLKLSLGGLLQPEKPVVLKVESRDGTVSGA
Description: National Center for Advancing Translational Sciences [NCATS]
U.S. Environmental Protection Agency [EPA]
National Institutes of Environmental Health Sciences [NIEHS]
National Toxicology Program [NTP]
U.S. Food and Drug Administration [FDA]
Cytochrome P450 (CYP) enzymes are membrane-bound hemeproteins that play a key role in metabolism of drugs and xenobiotics. Evaluation of the effect of chemicals on CYP isozymes is useful to minimize the adverse drug reactions and toxicities in drug development process. Tox21 chemicals were tested for their effect on CYP enzyme activities by using P450-Glo (TM) screening systems (Promega Corporation, Madison, WI). These systems provide a luminescent method containing proluciferin substrates and are converted to luciferin products by CYP isozymes. The luciferin products formed are detected with a luciferin detection reagent, and the amount of light produced is proportional to CYP activity. P450-Glo (TM) CYP3A4 screening system (Catalog. No. V9910) was used to detect the compounds that interfere in CYP3A4 activity. The positive control compound used for CYP3A4 assay is ketoconazole (Sigma-Aldrich, St. Louis, MO).
Tox21 Assay Protocol Summary:
Two ul of enzyme-substrate mix was dispensed into medium binding white/solid 1536-well plates (Greiner Bio-One North America Inc., Monroe, NC) using a BioRaptr Flying Reagent Dispenser (FRD, Beckman Coulter, Brea, CA). Compounds dissolved in DMSO and positive control (ketoconazole) were transferred to the assay plates at 23 nl using a Pintool station (Wako, San Diego, CA). The assay plates were incubated at room temperature for 10 min. Then 2 ul of NADPH regeneration solution was added to each well of the assay plates using an FRD and incubated at room temperature for 1 h. The reaction was stopped by adding 4 ul of detection reagent using an FRD and after 20 min incubation at room temperature the luminescence signal was measured using a ViewLux plate reader (Perkin Elmer, Shelton, CT). Data were expressed as relative luminescence units.
Potency is the fitted concentration of half-maximal effect.

Row | SMILES | Potency
1 | Cc1cc(C)c(C2=C(OC(=O)CC(C)(C)C)C3(CCCC3)OC2=O)c(C)c1 | 37.3 µM (active)
2 | O=[N+]([O-])c1ccc(Oc2ccc(C(F)(F)F)cc2[N+](=O)[O-])cc1 | inactive
3 | O=C(Nc1ccc2[nH]ccc2c1)c1cc2cc(F)ccc2n1Cc1cccc(F)c1 | 2.52 µM (active)
4 | O=[N+]([O-])c1cc(C(F)(F)F)c(Cl)c([N+](=O)[O-])c1Cl | 56.4 µM (active)
5 | Oc1ccc(C2(c3ccc(O)cc3)c3ccccc3-c3ccccc32)cc1 | 17.8 µM (active)
6 | CC1(C)[C@H](C(=O)O[C@H](C#N)c2cccc(Oc3ccccc3)c2)[C@@H]1/C=C(\Cl)C(F)(F)F | inactive
7 | CS(=O)(=O)c1ccc(C(=O)C2C(=O)CCCC2=O)c([N+](=O)[O-])c1 | inactive
8 | CCSC(C)CC1CC(=O)C(/C(CC)=N/OC/C=C/Cl)=C(O)C1 (stereo not given) | 8.71 µM (active)
9 | CCOC(=O)OC1=C(c2cc(C)ccc2C)C(=O)NC12CCC(OC)CC2 (stereo not given) | 1.12 µM (active)
10 | Oc1ccc(C(c2ccc(O)cc2)(C(F)(F)F)C(F)(F)F)cc1 | 35.4 µM (active) and 35.6 µM (active)
11 | N#Cc1ccc(O)cc1 | inactive
12 | CC(=[OH+])/C=C(/C)[O-].CC(=[OH+])/C=C(\C)[O-].CC(=[OH+])/C=C(\C)[O-].[Al] | inactive
13 | CC(=O)c1ccc(-c2ccccc2)cc1 | inactive
14 | CCc1nn(C)c(C(=O)NCc2ccc(C(C)(C)C)cc2)c1Cl | inactive
15 | CC(=O)/C=C/c1ccc2c(c1)OCO2 | 2.53 µM (active)
16 | CC(C)CC(C)(c1ccc(O)cc1)c1ccc(O)cc1 | 17.9 µM (active) and 31.7 µM (active)
17 | [Cl][Sb]([Cl])[Cl] | inactive
18 | O=c1c(C2CC(c3ccc(-c4ccc(Br)cc4)cc3)Cc3ccccc32)c(O)sc2ccccc12 (stereo not given) | inactive
19 | Nc1ccccc1C(=O)Oc1ccc2ccccc2c1 | inactive
20 | COS(=O)(=O)c1ccc(C)cc1 | inactive

Row | SMILES | Potency
21 | CC(=[OH+])/C=C(/C)[O-].CC(=[OH+])/C=C(\C)[O-].CC(=[OH+])/C=C(\C)[O-].[Fe] | inactive
22 | CCOP(=S)(OCC)SCS(=O)(=O)CC | 7.96 µM (active)
23 | CC(C)(c1ccc(O)c(-c2ccccc2)c1)c1ccc(O)c(-c2ccccc2)c1 | 5.03 µM (active)
24 | Cc1ccc(OP(=O)(Oc2ccccc2)Oc2ccccc2)cc1 | inactive
25 | CC(C)(O)c1cnn2c(-c3ccc(F)c(-c4c(F)cccc4C#N)c3)cnc2n1 | 35.6 µM (active)
26 | N#C/C=C/C#N | 37.3 µM (active)
27 | CCCN(CCC)c1c([N+](=O)[O-])cc(S(N)(=O)=O)cc1[N+](=O)[O-] | 21.3 µM (active)
28 | COP(N)(=S)OC | inactive
29 | CCOc1cc(C(C)(C)C)ccc1C1COC(c2c(F)cccc2F)=N1 (stereo not given) | 0.0683 µM (active)
30 | Oc1ccc(C(=C(Cl)Cl)c2ccc(O)cc2)cc1 | 11.2 µM (active)
31 | Cc1cc(C(F)(C(F)(F)F)C(F)(F)F)ccc1NC(=O)c1cccc(I)c1C(=O)NC(C)(C)CS(C)(=O)=O | 2.01 µM (active)
32 | Nc1ccc(Cc2ccc(N)c(Cl)c2)cc1Cl | 3.44 µM (active)
33 | CC(C)(C)c1ccc(CSc2cnn(C(C)(C)C)c(=O)c2Cl)cc1 | inactive
34 | CC(=O)C(Cl)(Cl)Cl | inactive
35 | CC(C)(C)c1cc([N+](=O)[O-])cc(C(C)(C)C)c1O | inactive
36 | N#CCc1ccc(Cl)cc1 | inactive
37 | CC(C)CC(C)N (stereo not given) | inactive
38 | OC(Cc1ccccc1Cl)(Cn1cncn1)C1(Cl)CC1 (stereo not given) | 0.2 µM (active)
39 | C[C@@H](Oc1ccc(Cl)cc1Cl)C(=O)O | inactive
40 | c1ccc(Nc2ccc3ccccc3c2)cc1 | 22.3 µM (active) and 35.6 µM (active)
